Hit rate of the full screen: of about 330,000 compounds, about 660 (0.2%) were called active.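 The calls were made as follows: active = inhibition of at least 40% at 10 µM in the primary screen; inactive = the rest.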 For the sample, actives were picked, then their nearest neighbours and some compounds at random.
Tested on: intestinal alkaline phosphatase [Mus musculus]
Assay: inhibitors of mouse IAP, primary screen, biochemical, luminescence, uHTS (AID 2806);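 also: plate controls were DMSO with enzyme for no effect and no enzyme wells for full effect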
Conditions: purified mouse IAP, CDP-Star luminescence, 30 min; at 10 µM; stronger effect = higher value

Row | SMILES | inhibition
1 | CCOC(=O)C(NS(=O)(=O)c1ccc(C)cc1)(C(F)(F)F)P(=O)(OCC(C)C)OCC(C)C (centres undefined) | 2.8% (inactive)
2 | COc1ccc(CNC(=O)C2CCCC2)cc1 | 4.3% (inactive)
3 | O=C(NCc1cc(C(F)(F)F)cc(C(F)(F)F)c1)C1CC(c2cccc(F)c2)=NO1 (centres undefined) | -2.8% (inactive)
4 | CN(CC(=O)NNC(=O)CNC(=O)c1ccccc1Cl)S(=O)(=O)c1ccc(Cl)cc1 | -5.3% (inactive)
5 | Nc1c(C(=O)c2cccs2)sc2nsc(SCCN3CCCCC3)c12 | 16.4% (inactive)
6 | CCc1nnc(SCc2cccc(F)c2)nc1CC | 4.4% (inactive)
7 | Cc1cc(C)c(C)c(S(=O)(=O)N[C@@H](C)C(=O)OC(C)C(=O)NC(N)=O)c1C (some centres undefined) | -4.2% (inactive)
8 | Cn1cnc([N+](=O)[O-])c1Sc1n[nH]c(N)n1 | 7.9% (inactive)
9 | O=C(c1ccc(Cl)cc1)N1N=C(c2ccccn2)CC1(O)C(F)(F)F (centres undefined) | -4% (inactive)
10 | Cc1ccc(-c2nnn(CC(=O)N(CCO)C(C(=O)NC(C)(C)C)c3ccncc3)n2)cc1 (centres undefined) | -1.3% (inactive)
11 | COC(=O)c1cc(NC(=O)c2nn(C)c(=O)c3ccccc23)cc(C(=O)OC)c1 | -11.6% (inactive)
12 | COc1ccccc1-n1cn[nH]c1=S | 1.9% (inactive)
13 | CC(=O)N1c2ccc(S(=O)(=O)N3CCC(C(=O)NC4CCCC(C)C4C)CC3)cc2CC1C (centres undefined) | -23.1% (inactive)
14 | O=C(c1cc2ccccc2o1)N1CCN(S(=O)(=O)c2ccc(Cl)s2)CC1 | -5.4% (inactive)
15 | CN(C)N(C)C(=O)C(O)(c1ccccc1)c1ccccc1 | 2.1% (inactive)
16 | COCC1CCN(C(=O)C2CCC(=O)N(CC3CCCCC3)C2)CC1 (centres undefined) | 4.4% (inactive)
17 | O=[N+]([O-])c1ccc(N2CCNCC2)cc1NCc1cccnc1 | 3% (inactive)
18 | Cc1n[nH]c(=O)c2c(NC(=O)CSc3ccccc3F)oc(C)c12 | -5.6% (inactive)
19 | CCc1ccc(N(CC)c2ncnc3nc[nH]c23)cc1 | 7.5% (inactive)
20 | Cc1ccc(Cc2cnc(N)s2)o1 | 50.5% (active)
21 | O=[N+]([O-])c1cc(Cl)cc(/C=N/NC(=S)Nc2cc(S(=O)(=O)N3CCOCC3)ccc2Cl)c1O | 40.5% (active)
22 | Cc1ccccc1NC(=O)C1CCCN(C(=O)NCc2ccccc2)C1 (centres undefined) | -10.1% (inactive)

Row | SMILES | inhibition
23 | N#CC(C(N)=O)=C1CCC2(CC1)OCCCCO2 | -8.3% (inactive)
24 | CN(C(=O)C1CCN(c2ncnc3c2nc2n3CCCCC2)CC1)C1CCCCC1 | -5% (inactive)
25 | Brc1cnc(N2CCCC2)nc1N1CCCCC1 | 1.2% (inactive)
26 | COc1ccc(N2CCN(S(=O)(=O)c3cc4c5c(c3)C(C)C(=O)N5CCC4)CC2)cc1 (centres undefined) | -7.1% (inactive)
27 | S=c1[nH]nc2c3c4c(sc3ncn12)CCCC4 | 12.3% (inactive)
28 | COc1ccc(OC)c(-c2csc(NC(=O)C3=NNC(=O)CC3)n2)c1 | 11.3% (inactive)
29 | CN(C(=O)CSc1nnc(N)s1)c1c(N)n(Cc2ccccc2)c(=O)[nH]c1=O | 3.6% (inactive)
30 | COCc1cc(C)nc(Nc2cc(C)ccc2C)c1C#N | -3.2% (inactive)
31 | COc1ccccc1C1C(C(N)=O)=C(C)Nc2nc(CCCO)nn21 (centres undefined) | -1.6% (inactive)
32 | Cc1cc(-c2ccc(S(=O)(=O)N3CCc4ccccc4C3)s2)on1 | 4.5% (inactive)
33 | O=S(=O)(NCc1ccc2c(c1)OCO2)c1cccc2nsnc12 | -5.4% (inactive)
34 | FC(F)(F)c1nnc2c3ccccc3c(Cl)nn12 | -3.6% (inactive)
35 | O=S(=O)(c1ccc(NC(=S)NN=C(C2CC2)C2CC2)cc1)N1CCOCC1 | 37.7% (inactive)
36 | CS(=O)(=O)N(CC(=O)NC1CCCC1)Cc1ccc(F)cc1 | 3.3% (inactive)
37 | Cc1ccccc1CN1C[C@@H]2C[C@@H](c3ccc4nsnc4c3)N3CCC[C@@]23C1=O | 4% (inactive)
38 | COc1ccc(OC)c(-n2c(-c3ccn[nH]3)n[nH]c2=S)c1 | -6.5% (inactive)
39 | Cc1cccc(OCC(O)Cn2c(N3CCCCC3)nc3c2c(=O)[nH]c(=O)n3C)c1 (centres undefined) | -1.1% (inactive)
40 | Cc1nc(C(=O)N2CCCC(C(=O)c3ccc(Cl)cc3)C2)cs1 (centres undefined) | 0.3% (inactive)
41 | Cc1nc(CC(=O)NNS(=O)(=O)c2ccc(F)c(Cl)c2)cs1 | 1.6% (inactive)
42 | Cc1c(CC(=O)NCC(=O)NCC(=O)O)c(=O)oc2cc3oc4c(c3cc12)CCCC4 | 3.6% (inactive)
43 | Cn1c(SCC(=O)Nc2ccc(N3CCOCC3)cc2)nnc1C(F)(F)F | -6.7% (inactive)
44 | CC(NC(=O)c1ccccc1C(=O)O)c1ccc(-n2ccnc2)cc1 (centres undefined) | 0.1% (inactive)

Reference: PubChem BioAssay AID2806 (Sanford-Burnham Center for Chemical Genomics, 2010)
